Inconclusive results are not listed. Active and inactive are the calls of the source. Rule for the calls, unless noted: active = hit-call score of the fitted dose curve at least 0.9, where 1 is the maximum; inconclusive = response in the unintended direction; inactive = score below 0.9.
What was measured:
[1] = biological target: Androgen receptor (Homo sapiens) (UniProt P10275); test: ATG_AR_TRANS: Attagene TRANS-FACTORIAL HepG2 Assay for human Androgen Receptor (AR) (AID 2282973); settings: HepG2 Attagene TRANS-FACTORIAL AR reporter transcription
Sequence of Androgen receptor (Homo sapiens) (P10275 whole entry, looked up, the tested form may be a part): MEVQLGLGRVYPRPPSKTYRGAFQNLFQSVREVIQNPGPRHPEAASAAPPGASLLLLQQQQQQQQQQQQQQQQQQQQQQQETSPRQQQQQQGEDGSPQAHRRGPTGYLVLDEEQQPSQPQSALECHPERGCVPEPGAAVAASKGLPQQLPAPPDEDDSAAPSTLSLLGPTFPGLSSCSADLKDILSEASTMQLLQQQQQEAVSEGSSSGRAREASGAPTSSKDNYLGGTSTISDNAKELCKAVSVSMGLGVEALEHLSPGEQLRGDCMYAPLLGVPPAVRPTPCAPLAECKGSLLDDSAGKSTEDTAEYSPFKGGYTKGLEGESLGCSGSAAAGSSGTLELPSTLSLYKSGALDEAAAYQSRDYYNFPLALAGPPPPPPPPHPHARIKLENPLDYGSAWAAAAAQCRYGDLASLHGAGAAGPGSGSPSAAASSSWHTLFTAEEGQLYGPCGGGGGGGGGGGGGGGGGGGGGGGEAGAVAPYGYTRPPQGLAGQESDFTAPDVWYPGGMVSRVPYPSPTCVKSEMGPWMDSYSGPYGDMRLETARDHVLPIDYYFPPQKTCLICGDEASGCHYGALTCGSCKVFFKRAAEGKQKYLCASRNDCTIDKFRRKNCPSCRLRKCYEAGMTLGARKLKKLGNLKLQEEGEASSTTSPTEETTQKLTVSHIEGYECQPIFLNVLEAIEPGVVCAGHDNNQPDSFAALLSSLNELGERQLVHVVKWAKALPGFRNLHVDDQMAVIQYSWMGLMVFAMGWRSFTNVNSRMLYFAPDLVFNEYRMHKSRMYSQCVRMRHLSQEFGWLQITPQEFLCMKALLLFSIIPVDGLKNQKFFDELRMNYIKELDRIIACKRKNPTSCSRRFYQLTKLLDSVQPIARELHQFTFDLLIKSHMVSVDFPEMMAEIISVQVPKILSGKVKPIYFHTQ
Procedure, shortened: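 HepG2 cells transiently transfected with multiplexed GAL4-UAS reporter units and chimeric NR-Gal4 fusion; 24 h compound exposure. Reporter mRNA measured by RT-PCR, 6-FAM labelling, HpaI digestion and capillary electrophoresis; gain-of-signal fitted relative to DMSO baseline.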

[2] = Tanguay_ZF_120hpf_MUSC: Oregon State University Tanguay Lab 120 Hour Post-fertilization zebrafish Assay for Muscle Malformation (AID 2284401; active = hit-call score of the fitted dose curve at least 0.9, where 1 is the maximum; inactive = score below 0.9)
Procedure, shortened: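 Scored as a binary brightfield endpoint at 120 hpf, fitted versus DMSO. Single dechorionated wild-type (Tropical 5D) zebrafish embryos per well, statically exposed at 28C from 6 hpf onward with final DMSO 0.64%.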

[3] = biological target: Norway rat Vesicular Monoamine Transporter (VMAT2), neurotransmitter transporter, Slc18a2 (gene 25549) (UniProt Q01827); test: NVS_TR_rVMAT2: NovaScreen (NVS) Transporter Assay for Norway rat Vesicular Monoamine Transporter (VMAT2), neurotransmitter transporter (AID 2283376);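 note: actives lower the bound radioligand signal below the DMSO level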
Sequence of Norway rat Vesicular Monoamine Transporter (VMAT2), neurotransmitter transporter, Slc18a2 (gene 25549) (Q01827 whole entry, looked up): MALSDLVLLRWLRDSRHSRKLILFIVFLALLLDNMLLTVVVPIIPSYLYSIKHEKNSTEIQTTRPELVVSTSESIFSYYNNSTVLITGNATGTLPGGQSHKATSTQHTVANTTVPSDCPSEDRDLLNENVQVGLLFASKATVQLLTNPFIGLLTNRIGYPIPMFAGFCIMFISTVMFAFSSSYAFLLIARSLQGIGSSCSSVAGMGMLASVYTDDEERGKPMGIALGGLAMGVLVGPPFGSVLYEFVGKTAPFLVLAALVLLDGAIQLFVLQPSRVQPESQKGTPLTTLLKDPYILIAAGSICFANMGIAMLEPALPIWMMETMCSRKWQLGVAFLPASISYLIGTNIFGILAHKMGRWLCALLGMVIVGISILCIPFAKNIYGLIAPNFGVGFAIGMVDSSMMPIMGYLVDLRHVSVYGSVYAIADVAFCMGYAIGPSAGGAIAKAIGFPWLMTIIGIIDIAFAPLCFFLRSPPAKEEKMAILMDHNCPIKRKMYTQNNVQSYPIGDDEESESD
Procedure, shortened: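 Using rat forebrain membranes, specific radioligand binding to VMAT2 was measured by filtration and scintillation counting after 1 hour. Chemicals screened at 25 uM in duplicate, actives retested in concentration series, DMSO baseline.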

[4] = test system: rat Monoamine Oxidase, MAO-A, Central (MAOAC), gene 29253; test: NVS_ENZ_rMAOAC: NovaScreen (NVS) Enzymatic Assay for rat Monoamine Oxidase, MAO-A, Central (MAOAC) (AID 2283243);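 note: potency refers to inhibition seen as signal drop below DMSO baseline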
Procedure, shortened: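 Single-concentration duplicate testing at 25 uM, then concentration-response for actives, in a lysate-based radiodetection MAO-A activity assay from rat brain. Enzyme activity measured 1.5 hours post-dosing; DMSO served as negative control and baseline.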

[5] = CCTE_Harrill_HTTr_Apoptosis_PRF_DMEM_12hr: (Pilot) CCTE's 12-hour Apoptosis Assessment for the High-Throughput Transcriptomics (HTTr) Platform, in MCF-7 cells cultured in phenol red-free DMEM + 10% charcoal-stripped fetal bovine serum, Harrill Lab (AID 2283985; active = hit-call score of the fitted dose curve at least 0.9, where 1 is the maximum; inactive = score below 0.9)
Procedure, shortened: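 Caspase-3/7 activity by CellEvent Green high content imaging after 12 h compound exposure (eight concentrations) in MCF-7 grown in phenol red-free DMEM plus 10% charcoal-stripped serum; DMSO as baseline.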

[6] = biological target: rat Oxytocin Receptor (OXT), Oxtr (gene 25342) (UniProt P70536); test: NVS_GPCR_rOXT: NovaScreen (NVS) G Protein-Coupled Receptor Assay for rat Oxytocin Receptor (OXT) (AID 2283330)
Sequence of rat Oxytocin Receptor (OXT), Oxtr (gene 25342) (P70536 whole entry, looked up): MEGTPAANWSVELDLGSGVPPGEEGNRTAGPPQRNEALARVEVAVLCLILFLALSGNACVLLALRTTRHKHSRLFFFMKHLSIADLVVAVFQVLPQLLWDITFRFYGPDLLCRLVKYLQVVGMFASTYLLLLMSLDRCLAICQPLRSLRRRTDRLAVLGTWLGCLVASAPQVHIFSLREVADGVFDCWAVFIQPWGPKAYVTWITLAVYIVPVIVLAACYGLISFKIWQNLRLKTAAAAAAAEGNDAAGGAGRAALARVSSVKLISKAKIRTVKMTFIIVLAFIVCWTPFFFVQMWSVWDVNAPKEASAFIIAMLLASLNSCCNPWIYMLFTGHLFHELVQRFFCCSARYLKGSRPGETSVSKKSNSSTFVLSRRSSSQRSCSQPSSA
Procedure, shortened: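 Binding to rat uterine membrane receptor was followed by scintillation counting of filter-trapped radioligand after 1 h. A 25 uM duplicate single-point screen preceded concentration series with a top of 50 uM. Signal loss was analysed relative to DMSO.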

[7] = biological target: Voltage-dependent N-type calcium channel subunit alpha-1B (Rattus norvegicus) (UniProt Q02294); test: NVS_IC_rCaChN: NovaScreen (NVS) Ion Channel Assay for rat Calcium Channel, Type N (CaChN) (AID 2283317)
[8] = biological target: human Neonicotinoid receptor (NNR), CHRNA2 (gene 1135) (UniProt Q15822); test: NVS_LGIC_hNNR_NBungSens: NovaScreen (NVS) Ligand-Gated Ion Channel Assay for human Neonicotinoid receptor (NNR) (AID 2283313)
Sequence of human Neonicotinoid receptor (NNR), CHRNA2 (gene 1135) (Q15822 whole entry, looked up): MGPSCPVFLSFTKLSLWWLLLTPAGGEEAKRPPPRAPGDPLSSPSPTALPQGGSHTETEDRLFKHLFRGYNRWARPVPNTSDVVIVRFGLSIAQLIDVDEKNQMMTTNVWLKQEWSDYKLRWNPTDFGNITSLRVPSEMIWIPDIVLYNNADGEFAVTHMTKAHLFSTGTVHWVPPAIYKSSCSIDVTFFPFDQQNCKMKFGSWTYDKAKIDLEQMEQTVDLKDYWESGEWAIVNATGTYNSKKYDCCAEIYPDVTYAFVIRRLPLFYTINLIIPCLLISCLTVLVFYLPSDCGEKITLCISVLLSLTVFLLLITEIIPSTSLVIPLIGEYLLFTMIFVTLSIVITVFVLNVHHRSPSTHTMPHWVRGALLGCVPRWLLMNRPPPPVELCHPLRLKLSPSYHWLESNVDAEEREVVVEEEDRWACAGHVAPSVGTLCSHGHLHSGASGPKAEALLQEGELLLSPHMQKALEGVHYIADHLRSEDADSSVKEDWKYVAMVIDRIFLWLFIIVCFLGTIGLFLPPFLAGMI
Procedure, shortened: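 Compounds first screened in duplicate at 25 uM, then actives re-tested in single-replicate dose series up to 50 uM. Binding measured as displacement of specific radioligand from neuroblastoma membrane receptors after 2 h, scintillation read on filters.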

## O=C(O)C=C(C(F)(F)F)C(F)(F)F
[1]
  outcome: inactive
[2]
  outcome: inactive

## O=C1CCC(=O)N1
[1]
  outcome: inactive
[3]
  outcome: inactive

## Clc1ccc2c(Cl)ccnc2c1
[1]
  outcome: inactive
[4]
  AC50: 20.8 µM (active)

## O=C(O)C(F)(F)C(F)(F)C(F)(F)OC(F)(F)F
[1]
  outcome: inactive
[2]
  outcome: inactive

## CCN(CC)c1ccc(N=Nc2ccccc2)cc1
[1]
  outcome: inactive
[3]
  outcome: inactive

## CC(C)OC(=O)C(C)(C)Oc1ccc(C(=O)c2ccc(Cl)cc2)cc1
[1]
  outcome: inactive
[5]
  outcome: inactive

## CCN(CC)c1ccc(C=O)c(O)c1
[1]
  outcome: inactive
[4]
  AC50: 17.5 µM (active)
[3]
  outcome: inactive

## O=C(CC(=O)C(F)(F)C(F)(F)F)C(F)(F)F
[1]
  outcome: inactive
[2]
  outcome: inactive

## NC(=O)C(F)(F)C(F)(F)C(F)(F)C(F)(F)C(F)(F)C(F)(F)C(F)(F)F
[1]
  outcome: inactive
[2]
  outcome: inactive

## CCCN(CCC)C(=O)SCC
[1]
  outcome: inactive
[6]
  outcome: inactive

## CSc1ccc(O)cc1C
[1]
  outcome: inactive
[4]
  AC50: 15.7 µM (active)

## C[N+](C)(C)CCCNS(=O)(=O)C(F)(F)C(F)(F)C(F)(F)C(F)(F)C(F)(F)C(F)(F)C(F)(F)C(F)(F)F
[1]
  outcome: inactive
[2]
  outcome: inactive

## Cc1cc(F)ccc1-c1cc(N2CC[C@@H](O)[C@H]2CO)ncc1N(C)C(=O)C(C)(C)c1cc(C(F)(F)F)cc(C(F)(F)F)c1
[1]
  outcome: inactive
[3]
  AC50: 11.7 µM (active)

## CCC(=C(c1ccc(O)cc1)c1ccc(OCCN(C)C)cc1)c1ccccc1
[1]
  outcome: inactive
[7]
  outcome: inactive
[3]
  AC50: 0.626 µM (active)
[5]
  AC50: 80.6 µM (active)

## O=C(O)C(F)(F)C(F)(F)C(F)(F)C(F)(F)C(F)(F)C(F)(F)C(F)(F)C(F)(F)Cl
[1]
  outcome: inactive
[2]
  AC50: 39.3 µM (active)

## COCCC(=O)OC
[1]
  outcome: inactive
[4]
  outcome: inactive

## CCC(=O)OC/C=C(\C)CCC=C(C)C
[1]
  outcome: inactive
[4]
  outcome: inactive

## O=C(O)C(F)(F)C(F)(F)C(F)F
[1]
  outcome: inactive
[2]
  outcome: inactive

## O=S(=O)(OCC(F)F)C(F)(F)F
[1]
  outcome: inactive
[2]
  outcome: inactive

## NCCOCCOCCN
[1]
  outcome: inactive
[8]
  outcome: inactive
[6]
  outcome: inactive

## FC(F)(F)C(F)(F)C(F)(F)N(C(F)(F)C(F)(F)C(F)(F)F)C(F)(F)C(F)(F)C(F)(F)F
[1]
  outcome: inactive
[2]
  outcome: inactive

## CC1=C(C)S(=O)(=O)CCS1(=O)=O
[1]
  outcome: inactive
[3]
  outcome: inactive

## C[Si](C)(C)C(F)(F)C(F)(F)C(F)(F)F
[1]
  outcome: inactive
[2]
  outcome: inactive

## C=CC(=O)OCCC(F)(F)C(F)(F)C(F)(F)C(F)(F)F
[1]
  outcome: inactive
[2]
  outcome: inactive

## OCCCC(F)(F)C(F)(F)C(F)(F)F
[1]
  outcome: inactive
[2]
  outcome: inactive

## FC(F)(F)C(F)(F)C(F)(F)C(F)(F)C(F)(F)C(F)(F)C(F)(F)C(F)(F)F
[1]
  outcome: inactive
[2]
  outcome: inactive

## CNS(=O)(=O)C(F)(F)C(F)(F)C(F)(F)C(F)(F)C(F)(F)C(F)(F)C(F)(F)C(F)(F)F
[1]
  outcome: inactive
[2]
  outcome: inactive

## O=C(O)C(F)(F)C(F)(F)C(F)(F)C(F)(F)C(F)(F)C(F)(F)C(F)(F)C(F)(F)C(F)(F)C(F)(F)C(F)(F)C(F)(F)C(F)(F)F
[1]
  outcome: inactive
[2]
  outcome: inactive

## N=C(N)C(F)(F)C(F)(F)C(F)(F)C(F)(F)C(F)(F)C(F)(F)C(F)(F)F
[1]
  outcome: inactive
[2]
  outcome: inactive

## FC(F)(F)C(F)(F)C(F)(F)CC1CO1 (stereo unspecified)
[1]
  outcome: inactive
[2]
  outcome: inactive

## FC(F)C(F)(F)COCC1CO1 (stereo unspecified)
[1]
  outcome: inactive
[2]
  outcome: inactive

Source: PubChem BioAssay (EPA / NIEHS)
